From PubChem
Most compounds without a hit are left out; they make up all but 2.4% or so of the library.
aSyn yeast inh – inhibitors of alpha-synuclein toxicity in yeast; 370,000 compounds, 0.14% hits; Potency, µM (top dose mostly 46.1 µM), inactives show top-dose growth rescue (activation), most hits filed as activators; AID 652106; Yeast expressing alpha-synuclein, growth rescue, BacTiter-Glo, 24 h; also: % of control where 0% means no effect; nearly all actives have a fitted effect of over 65% in size
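Rescue of yeast growth: cells expressing toxic alpha-synuclein, induced in galactose at OD600 0.02, incubated with compound 24 h at 30 C. ATP luminescence quantified growth; inhibitors of toxicity appear as activators.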
Abeta rescue – restores growth of yeast expressing A-beta42 peptide; yeast expressing A-beta42, growth rescue, OD600, 48 h; response scale: 0% DMSO, 100% iron-clioquinol control; Potency, µM (highest dose often 46.1 µM), hits mostly activators; 410,000 compounds, 0.063% hits; also: nearly all actives have a fitted effect of over 55% in size
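Yeast growth medium received pinned compounds, then yeast cells expressing toxic A-beta were added; plates incubated at 30 C for 48 hr. Growth read as absorbance at 600 nm, normalized to DMSO and equimolar FeCl3 plus clioquinol controls.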
FUS suppressor – FUS proteinopathy suppression in yeast; S. cerevisiae FUS-expressing, growth rescue, OD600, 24 h; Potency, µM (doses to about 76.6 µM), hits mostly activators; 390,000 compounds, 0.24% hits; AID 1347120;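 also: plate controls were DMSO vehicle for no effect and reference control for full effect; nearly all actives have a fitted effect of over 55% in size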
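Yeast FUS proteinopathy model; galactose-induced FUS (2%), starting OD 0.005. Cpds in dilution series, 24hr, 30C, 99% humidity. Abs 600 nm growth. Pos ctrl CP55940 (top 92uM final); neg ctrl DMSO.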
Mito fusion act – blocks mitochondrial division or promotes mitochondrial fusion | 320,000 compounds, 0.23% hits | Potency, µM (highest dose often 46.1 µM), inactives show at the highest dose growth rescue (activation), usual class: activators | S. cerevisiae fusion-defective mutant growth rescue, CellTiterGlo 48 h | AID 485298; also: % of control where 0% means no effect; nearly all actives have a fitted effect of over 45% in size
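Growth-rescue viability read-out: after 48 h at the non-permissive 37C in glycerol/ethanol YPEG, yeast mitochondrial fusion mutants are measured by CellTiterGlo luminescence; compounds (23 nl pinned per well) restoring growth score as division inhibitors or fusion activators.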
AT treatment – candidate therapy for ataxia-telangiectasia; F2112 A-T fibroblasts, KAP-1 phosphorylation AlphaLISA; neocarzinostatin DNA damage 30 min before lysis; Potency, µM (series often up to 57.5 µM), inactives show at the top dose activation, hits mostly activators; 320,000 compounds, 0.19% hits; AID 485349; also: % of control where 0% means no effect; nearly all actives have a fitted effect of over 45% in size
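hTERT-immortalized A-T patient fibroblasts (F2112), 500 cells/well in OPTI-MEM, 1% FBS, got compounds for 60 min, then NCS for 30 min at 37C. Lysates were then assayed for phospho-KAP-1 by AlphaLISA (anti-pKAP1 donor, anti-KAP1 acceptor beads), 6 hr at 25C.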
TDP-43 yeast inh – TDP-43 toxicity inhibition in yeast; AID 652104; TDP-43 expressing yeast growth rescue, BacTiter-Glo, 24 h; Potency, µM (top dose mostly 46.1 µM), for inactives: top-dose growth rescue (activation), usual class: activators; 410,000 compounds, 1.8% hits; also: % of control where 0% means no effect; nearly all actives have a fitted effect of over 50% in size
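Growth rescue of TDP-43-toxic yeast measured as ATP luminescence (BacTiter-Glo). Cells grown to mid-log in raffinose, induced in galactose at OD600=0.02, exposed to compound 24 hr at 30 deg C.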
* = called active by the depositor; i = inactive; ? = inconclusive; . = not tested or not shown; [ ] = another dose, or the depositor's remark. Calls follow the shape of the dose curve; as a rule, active = well fitted curve in the direction sought with a large enough effect; inconclusive = small, poorly fitted or top-dose-only effect, or another doubt; inactive = no such curve, though single readings can be large; an effect the other way counts as inactive or inconclusive. Potency is read from the fitted curve at half-maximal effect.

SMILES	aSyn yeast inh	Abeta rescue	FUS suppressor	Mito fusion act	AT treatment	TDP-43 yeast inh
C#CCN(C[C@H]1[C@H](OC(=O)NCc2ccco2)[C@H](OC(=O)NCc2ccco2)C[C@H]2C(=O)N(c3ccccc3)C(=O)[C@@H]12)S(=O)(=O)c1ccc(C)cc1	0%	i	16µM*	.	.	0%
COc1ccc(Cl)cc1NC(=O)c1c(NCc2cccnc2)sc2c1CCC(C)C2 (stereo not drawn)	.	i	i	.	.	22µM*
Cc1cccc(C)c1NC(=O)N1CCN(c2nc3ccccc3s2)CC1	0%	i	i	20%	4%	?
Cc1ccc(C(=O)N/C(=C/c2cn(-c3ccccc3)nc2-c2ccccc2)C(=O)O)cc1	-1%	i	i	4%	1%	10%
Cc1ccc(S(=O)(=O)n2c(=O)oc3ccccc32)cc1	11%	i	i	14%	2%	8.9µM*
C#CCOc1c(Cl)cc(/C=C2/C(=O)ON=C2C)cc1OC	-9%	i	i	8%	4%	16µM*
CCc1cccc2sc(N3CCN(C(=O)c4cc5ccccc5cc4OC)CC3)nc12	.	i	i	.	.	11%
O=C(NCc1ccc(F)c(F)c1)C1C2C=CC3(CN(Cc4ccccc4)C(=O)C13)O2 (stereo not drawn)	.	.	i	.	.	.
Nc1ccc(N2CCN(c3ccccc3)CC2)c(F)c1	1%	i	i	6%	-2%	22µM*
Nn1c(SCC(=O)N2c3ccccc3Sc3ccc(Cl)cc32)nnc1-c1cc(-c2ccc(F)cc2)n[nH]1	.	.	14µM*	.	.	.
COc1ccc(C2=NN(c3ccc(C=O)cc3)C(c3ccccc3)C2)cc1 (stereo not drawn)	3%	i	i	?	23%	5%
COCc1ccc(C(=O)N2CCCC(C(=O)c3cc(F)ccc3F)C2)s1 (stereo not drawn)	-4%	i	i	-3%	-9%	11µM*
NC(=O)c1oc2ccccc2c1NC(=O)CCc1ccccc1	1%	i	i	5%	1%	11µM*
CCOC(=O)c1cccc(NC(=O)CCn2c(-c3ccc(F)cc3)cc(C(=O)OCC)c2C)c1	.	i	i	.	.	7%
Cc1ccc(CSc2nnc(-c3n[nH]c4c3CCC4)n2N)cc1	.	.	i	.	.	.
CCCn1c(=O)c2c(nc3n2CCCN3CCc2ccccc2)n(C)c1=O	8%	i	i	30%	-9%	?
COc1ccc(Cl)cc1NC(=O)c1cc(-c2ccccc2O)n[nH]1	-6%	i	.	6.3µM*	4%	1%
Cc1ccc(-c2ccnc3nc(-n4cccc4)nn23)o1	-3%	i	i	7%	3%	35µM*
O=C1CC(c2ccccc2F)c2cc3c(cc2N1)CCC3 (stereo not drawn)	17%	i	i	4%	-7%	-12%
O=c1[nH][nH]c2c1C(c1ccc(F)cc1)OC(CCc1ccccc1)C2 (stereo not drawn)	14%	i	i	.	.	20µM*
Cc1ccc(N2C(S)=C(C#N)C(=O)NC23CCCCC3)cc1	1%	i	.	1%	-1%	22µM*
COc1cc([C@H]2OC[C@H]3[C@@H]2CO[C@H]3c2ccc(O)c(OC)c2)ccc1O	1%	i	i	.	-8%	20%
Nn1c(SCC(=O)NC2CCCCC2)nnc1-c1cc(-c2ccc(Cl)cc2)n[nH]1	.	.	i	.	.	.
O=C(Cc1ccccc1)c1c[nH]c(C(=O)C(Cl)(Cl)Cl)c1	3%	i	i	-17%	12%	13µM*
COc1ccc(N(C(=O)c2cc(OC)c(OC)c(OC)c2)S(=O)(=O)c2ccc(C)cc2)cc1	.	i	32µM*	.	.	-24%
SMILES	aSyn yeast inh	Abeta rescue	FUS suppressor	Mito fusion act	AT treatment	TDP-43 yeast inh
Cc1cccc(NC(=S)NCCc2ccccc2)c1C	-2%	i	i	0%	4%	18µM*
CCOc1ccc2c(c1)c(=O)c(C(=O)c1ccccc1)cn2Cc1ccccc1F	.	i	i	.	.	22%
CCn1cc(C(=O)OCC(=O)c2cc(C)n(-c3ccccc3)c2C)c(=O)c2ccc(C)nc21	2%	i	i	13%	-4%	28%
O=c1ccc(-c2ccccc2)nn1Cc1ccccc1F	5%	i	i	1%	8%	?
NC(=S)N=Nc1ccc(O)cc1	-15%	i	.	.	.	13µM*
N/C(Cc1ccc([N+](=O)[O-])cc1)=N\OC(=O)c1cccc(Br)c1	-73%	i	i	0%	14%	-93%
Cc1cc(C)cc(NC(=O)O[C@@H]2CC[C@@]34CCCN3C(=O)CCC[C@H]4C2)c1	.	.	i	.	.	.
Clc1ccccc1C1=Nn2c(nnc2-c2ccncc2)SC1	10%	i	i	2%	-6%	11µM*
Cc1cc(C)c2nc(NNC(=O)c3ccc(S(=O)(=O)N4CCCCC4)cc3)sc2c1	-1%	i	?	-8%	-19%	6.3µM*
CC(=O)OC12CCCN(C1)/C(=C/c1cccc(N(C)C)c1)C2 (stereo not drawn)	.	.	i	.	.	.
C#CCOCCOCCOCCNc1nc(N2CCN(C(=O)Cn3cc(CCCN=C(N)N)nn3)CC2)nc(N2CCN(C(=O)[C@H](Cc3ccc(O)cc3)n3cc(CCO)nn3)CC2)n1	.	.	i	.	.	.
CCOC(=O)c1nnsc1Nc1ccc(C)c(C)c1	-5%	i	i	-8%	3%	11µM*
COc1ccc(Oc2c(Cl)cnn(-c3ccc(C(C)C)c(C)c3)c2=O)cc1	.	.	i	.	.	.
CCCCCN(C(=O)CCC(=O)OCC(=O)c1ccc(F)c(F)c1)c1c(N)n(CCCC)c(=O)[nH]c1=O	1%	i	28µM*	-9%	-7%	11%
C=CCc1ccccc1OCC(=O)N/N=C/c1ccc(OC(C)=O)cc1OC(C)=O	13µM*	i	i	-18%	2%	-8%
O=C(Nc1ccc(Br)cc1)OC1CC2CC1[C@H]1CCCCN1[C@H]2Cc1ccccc1 (stereo partly drawn)	.	.	i	.	.	.
O=C(CSCc1ccccc1Br)N/N=C/c1ccc2c(c1)OCO2	-7%	i	.	?	2%	18µM*
CC(C)c1ccc2nc(NC(=O)C3CC3)sc2c1	-15%	i	i	-2%	-16%	22µM*
Cn1nccc1-c1coc2c(C(=O)NCc3ccccc3)cccc12	14%	i	i	.	.	3.5µM*
Cc1noc(/C=C/N(C)C)c1S(=O)(=O)N1CCCC(C(=O)Nc2ccc3c(c2)OCO3)C1 (stereo not drawn)	0%	i	5.6µM*	-1%	-6%	2%
N#CCC[C@@H]1CC[C@]2(CCCN(C(=O)C3CCCCC3)C2)O1	.	.	i	.	.	.
Cc1ccc(NC(=O)C2CCCN(c3nnc(-n4cccc4)s3)C2)c(C)c1 (stereo not drawn)	.	.	i	.	.	.
CCOC(=O)N1CCN(C(=O)C[C@@H]2C[C@@]3(C(=O)OCC)CCC=C3N(Cc3ccc(Cl)cc3Cl)C2=O)CC1	21%	i	?	.	.	22µM*
Cc1cccn2c(=O)cc(COc3cccc(NC(=O)c4cccc(Cl)c4)c3)nc12	.	i	i	.	.	-7%
